Test results as given in PubChem BioAssay AID624330 (Southern Research Specialized Biocontainment Screening …, 2012).
Where “and” joins values, the source holds several entries; their conditions need not be identical. Equal values may be shown once. The campaign covered roughly 340,000 compounds. About 2,100 (0.62%) were called active.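 How the source made its calls: active means first-screen hits whose inhibition reached a set limit at any dose in the follow-up dose series; inconclusive means inhibition above the set first-screen limit but never retested; inactive means the rest.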 Only a sample is shown. Results with a measured potency or affinity are listed apart.

Biological target: Rac GTPase-activating protein 1 (Homo sapiens) (UniProt Q9H0H5)
Assay: blockers of MgcRacGAP-driven Rac1 GTP hydrolysis – biochemical, ADP Hunter fluorescence, primary and confirmatory, confirmation (AID 624330);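 further: fluorescence reports GDP produced by GAP-driven GTP hydrolysis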
Details: MgcRacGAP-stimulated Rac1 GTP hydrolysis, at 30 µM, hits give high values, GST-tagged Rac1 F28L mutant substrate

Chain of Rac GTPase-activating protein 1 (Homo sapiens) (Q9H0H5 whole entry, looked up): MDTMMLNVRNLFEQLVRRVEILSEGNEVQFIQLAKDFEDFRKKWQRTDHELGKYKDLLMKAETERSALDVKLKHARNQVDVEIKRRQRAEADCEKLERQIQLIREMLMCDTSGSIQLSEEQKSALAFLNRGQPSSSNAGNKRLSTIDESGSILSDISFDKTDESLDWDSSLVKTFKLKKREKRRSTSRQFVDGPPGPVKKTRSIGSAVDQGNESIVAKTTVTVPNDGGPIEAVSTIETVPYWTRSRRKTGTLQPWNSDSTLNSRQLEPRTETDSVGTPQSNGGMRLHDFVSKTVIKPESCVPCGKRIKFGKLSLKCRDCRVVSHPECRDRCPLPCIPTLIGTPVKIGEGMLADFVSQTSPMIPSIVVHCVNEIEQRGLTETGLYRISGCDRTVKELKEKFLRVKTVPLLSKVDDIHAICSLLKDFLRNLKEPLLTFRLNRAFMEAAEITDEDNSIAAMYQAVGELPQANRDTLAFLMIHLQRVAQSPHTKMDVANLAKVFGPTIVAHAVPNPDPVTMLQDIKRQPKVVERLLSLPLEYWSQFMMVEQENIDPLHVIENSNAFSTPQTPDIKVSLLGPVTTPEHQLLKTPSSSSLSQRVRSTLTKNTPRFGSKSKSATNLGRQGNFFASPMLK

inhibition, inactive:
CCCNC(=O)CSC1=N/C(=C/c2ccc(F)cc2)C(=O)N1CC -5.26%
CCC(=O)NC(=S)Nc1ccc(S(=O)(=O)NC(C)C)cc1 -11.4%
O=C(COC(=O)C1CCC1)Nc1cccc(Cl)c1 2.49%
O=C(NC1CCCCC1)C(c1ccncc1)N(C(=O)c1csnn1)c1ccc(F)cc1 (stereo not drawn) 0.4%
CC1=CCC2C(=O)N(c3ccccc3OC(=O)c3ccccc3F)C(=O)C2C1 (stereo not drawn) 2.92%
C=CCC1CCC/C(=N\NS(=O)(=O)c2ccc(C)cc2)C1 (stereo not drawn) -4.06%
Nc1ccn(CCCN2CCN(C(=O)C3CC3)CC2)c(=O)n1 15.1%
COc1cc(C2c3[nH]c4ccccc4c3C[C@H]3C(=O)N(CCO)CC(=O)N23)cc(OC)c1OC (stereo partly drawn) 8.37%
Cc1c(C(=O)N2CCN(S(=O)(=O)c3ccccc3)CC2)oc2ccccc12 3.82%
O=C(Nc1ccccc1)N1CCc2scc[n+]2-c2ccccc21 16.9%
O=C(NCc1nnc(SCC(=O)N2CCOCC2)o1)c1c(F)cccc1F 7.33%
O=C(NNc1c(Cl)cccc1Cl)c1sccc1Cl 6.69%
COc1ccc(C(=O)Nc2ccc3ccccc3c2)cc1 3.97%
COc1ccc(Nc2cccc3ccccc23)cc1 31.6%
COc1ccc(NC(C)=O)c(C)c1 -3.51%
COc1ccc(Nc2cccccc2=O)cc1 7.45%
O=C(Nc1ccc(S(=O)(=O)Nc2ncccn2)cc1)c1ccccc1 2.75%
CCc1cccc(CC)c1NC(=O)CN1CCN(c2ccccc2)CC1 20.5%
COc1ccccc1NS(=O)(=O)c1ccc(C)c(C(=O)N2CCCC2)c1 -1.95%
COc1ccc(OC)c(CN2CCN(C(=O)c3cc(S(=O)(=O)Nc4ccccc4OC)ccc3C)CC2)c1 -2.48%
COc1cc(C(O)P(=O)(OCCC(C)C)c2ccc(N(C)C)cc2)cc(OC)c1OC (stereo not drawn) -1.91%
CN(C)/C=N/c1ncc(C(=O)c2ccccc2)s1 7.32%
CN(C)/C=N/c1ncc(C(=O)c2ccc(Cl)cc2)s1 3.44%
COc1ccc(CC(=O)NNC(=O)c2cc(Cl)ccc2OC)cc1 -0.57%
CC(Oc1ccccc1)C(=O)NC1C(=O)N2C1SC(C)(C)C2C(=O)O (stereo not drawn) 6.29%
Cc1nc(CSc2nnc(Nc3cccc(C)c3C)s2)cs1 4.77%
COc1ccccc1Nc1nc(C)cs1 0.84% and 0.19%
O=C1c2ccccc2C(=O)N1CSc1nnc(Nc2ccccc2F)s1 5.49%
Cc1ccc(Nc2nc3ccccc3o2)cc1F 1.08%
Cc1nnc(Nc2ccc(Cl)cc2)s1 -3.99%
COc1ccccc1Nc1ccc(Nc2ccccc2OC)nn1 -7.41%
Cc1nnc(Nc2ccccc2F)s1 8%
Cc1cccc(Nc2nc3ccccc3s2)c1C 0.63%
